Experimental data reported in PubChem BioAssay AID1159580 (chemical genetic matrix, 2015).
Screen size: about 5,500 compounds; about 2,000 (36%) were called active. Inconclusive results (about 18%) are left out. Cut-off read from the data, not from the text of the source: active = normalized growth mostly below about 0.91 (no sharp cut-off); inconclusive = no clear call, values can overlap the other calls; inactive = mostly above about 0.92. The list shows a part of the results.

Experiment: chemical genetic growth profiling, strain panel (AID 1159580);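 note: tested at 20 µM; growth read once vehicle control cultures reached saturation at 30 °C; 1 = growth at the plate median or of vehicle wells; lower values mean less growth of the strain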
Details: growth OD

Measured: normalized growth

COc1cc(NC(C)CCCN)c2ncccc2c1 (configuration not stated)
inactive: S. cerevisiae deletion strains, locus YJR075W, strain HOC1, stronger effect = lower value 1 | S. cerevisiae deletion strains, locus YKL009W, strain mrt4, stronger effect = lower value 1.02 | S. cerevisiae deletion strains, locus YKL068W, stronger effect = lower value 1.01 | S. cerevisiae deletion strains, locus YKL085W, strain MDH1 (second series), stronger effect = lower value 1 | S. cerevisiae deletion strains, locus YKL085W, strain MDH1, stronger effect = lower value 1 | S. cerevisiae deletion strains, locus YKL160W, strain elf1, stronger effect = lower value 0.942 | S. cerevisiae deletion strains, locus YKL190W, strain CNB1, stronger effect = lower value 1 | S. cerevisiae deletion strains, locus YKR001C, strain vps1, stronger effect = lower value 1.01 | S. cerevisiae deletion strains, locus YKR026C, strain gcn3, stronger effect = lower value 1.01 | S. cerevisiae deletion strains, locus YKR091W, strain srl3, stronger effect = lower value 0.999 | S. cerevisiae deletion strains, locus YLL001W, strain dnm1, stronger effect = lower value 0.965 | S. cerevisiae deletion strains, locus YLL026W, stronger effect = lower value 0.998 | S. cerevisiae deletion strains, locus YLL041C, strain sdh2, stronger effect = lower value 1 | S. cerevisiae deletion strains, locus YLR027C, strain aat2, stronger effect = lower value 0.997 | S. cerevisiae deletion strains, locus YLR039C, strain RIC1, stronger effect = lower value 1.03 | S. cerevisiae deletion strains, locus YLR058C, strain SHM2, stronger effect = lower value 1.01 | S. cerevisiae deletion strains, locus YLR102C, strain apc9, stronger effect = lower value 1.01 | S. cerevisiae deletion strains, locus YLR113W, strain HOG1, stronger effect = lower value 1.06 | S. cerevisiae deletion strains, locus YLR221C, strain rsa3, stronger effect = lower value 1.01 | S. cerevisiae deletion strains, locus YLR258W, strain gsy2, stronger effect = lower value 1.04 | S. cerevisiae deletion strains, locus YLR262C, strain YPT6 (second series), stronger effect = lower value 0.956 | S. cerevisiae deletion strains, locus YLR262C, strain YPT6, stronger effect = lower value 1.05 | S. cerevisiae deletion strains, locus YLR268W, strain sec22, stronger effect = lower value 1.02 | S. cerevisiae deletion strains, locus YLR320W, strain mms22, stronger effect = lower value 0.987 | S. cerevisiae deletion strains, locus YLR330W, strain CHS5, stronger effect = lower value 1 | S. cerevisiae deletion strains, locus YLR342W, strain FKS1 (second series), stronger effect = lower value 0.947 | S. cerevisiae deletion strains, locus YLR342W, strain FKS1, stronger effect = lower value 0.991 | S. cerevisiae deletion strains, locus YLR357W, strain rsc2, stronger effect = lower value 0.991 | S. cerevisiae deletion strains, locus YLR370C, strain arc18, stronger effect = lower value 1.02 | S. cerevisiae deletion strains, locus YLR371W, strain rom2, stronger effect = lower value 1.01 | S. cerevisiae deletion strains, locus YLR384C, strain iki3, stronger effect = lower value 1.02 | S. cerevisiae deletion strains, locus YLR418C, strain cdc73, stronger effect = lower value 0.988 | S. cerevisiae deletion strains, locus YML016C, strain PPZ1, stronger effect = lower value 1.01 | S. cerevisiae deletion strains, locus YML032C, strain rad52, stronger effect = lower value 1.01 | S. cerevisiae deletion strains, locus YML120C, strain ndi1, stronger effect = lower value 0.995 | S. cerevisiae deletion strains, locus YML124C, strain tub3, stronger effect = lower value 1.01 | S. cerevisiae deletion strains, locus YMR058W, strain fet3, stronger effect = lower value 0.999 | S. cerevisiae deletion strains, locus YMR078C, strain ctf18, stronger effect = lower value 0.997 | S. cerevisiae deletion strains, locus YMR125W, strain sto1, stronger effect = lower value 0.951 | S. cerevisiae deletion strains, locus YMR129W, stronger effect = lower value 1.01 | S. cerevisiae deletion strains, locus YMR205C, strain PFK2, stronger effect = lower value 0.962 | S. cerevisiae deletion strains, locus YMR223W, strain ubp8, stronger effect = lower value 0.991 | S. cerevisiae deletion strains, locus YMR231W, strain pep5, stronger effect = lower value 1.01 | S. cerevisiae deletion strains, locus YMR263W, strain SAP30, stronger effect = lower value 1 | S. cerevisiae deletion strains, locus YMR307W, strain GAS1, stronger effect = lower value 0.951 | S. cerevisiae deletion strains, locus YNL067W, strain RPL9B, stronger effect = lower value 1.01 | S. cerevisiae deletion strains, locus YNL071W, strain lat1, stronger effect = lower value 1.01 | S. cerevisiae deletion strains, locus YNL128W, strain TEP1, stronger effect = lower value 1 | S. cerevisiae deletion strains, locus YNL153C, strain GIM3, stronger effect = lower value 1.01 | S. cerevisiae deletion strains, locus YNL183C, strain NPR1, stronger effect = lower value 0.972 | S. cerevisiae deletion strains, locus YNL209W, strain ssb2, stronger effect = lower value 1 | S. cerevisiae deletion strains, locus YNL233W, strain BNI4, stronger effect = lower value 1 | S. cerevisiae deletion strains, locus YNL248C, strain rpa49, stronger effect = lower value 0.938 | S. cerevisiae deletion strains, locus YNL250W, strain rad50, stronger effect = lower value 1.02 | S. cerevisiae deletion strains, locus YNL271C, strain bni1, stronger effect = lower value 1.02 | S. cerevisiae deletion strains, locus YNL298W, strain CLA4, stronger effect = lower value 1.02 | S. cerevisiae deletion strains, locus YNL307C, strain MCK1, stronger effect = lower value 1 | S. cerevisiae deletion strains, locus YNL322C, strain KRE1 (second series), stronger effect = lower value 1 | S. cerevisiae deletion strains, locus YNL322C, strain KRE1, stronger effect = lower value 1 | S. cerevisiae deletion strains, locus YNR049C, strain mso1, stronger effect = lower value 1 | S. cerevisiae deletion strains, locus YNR052C, strain pop2, stronger effect = lower value 1.02 | S. cerevisiae deletion strains, locus YOL006C, strain TOP1, stronger effect = lower value 1.03 | S. cerevisiae deletion strains, locus YOL012C, strain htz1 1 | S. cerevisiae deletion strains, locus YOL147C, strain pex11, stronger effect = lower value 1.02 | S. cerevisiae deletion strains, locus YOR001W, strain rrp6, stronger effect = lower value 1.02 | S. cerevisiae deletion strains, locus YOR061W, strain CKA2, stronger effect = lower value 1 | S. cerevisiae deletion strains, locus YOR069W, strain VPS5, stronger effect = lower value 1.01 | S. cerevisiae deletion strains, locus YOR070C, strain gyp1, stronger effect = lower value 1.02 | S. cerevisiae deletion strains, locus YOR080W, strain dia2, stronger effect = lower value 1.01 | S. cerevisiae deletion strains, locus YOR083W, strain WHI5, stronger effect = lower value 0.958 | S. cerevisiae deletion strains, locus YOR106W, strain vam3, stronger effect = lower value 0.959 | S. cerevisiae deletion strains, locus YOR136W, strain idh2, stronger effect = lower value 1.01 | S. cerevisiae deletion strains, locus YOR144C, strain elg1, stronger effect = lower value 1.01 | S. cerevisiae deletion strains, locus YOR184W, strain ser1, stronger effect = lower value 1.04 | S. cerevisiae deletion strains, locus YOR231W, strain MKK1, stronger effect = lower value 1 | S. cerevisiae deletion strains, locus YOR265W, strain rbl2, stronger effect = lower value 1.02 | S. cerevisiae deletion strains, locus YOR270C, strain vph1, stronger effect = lower value 1.05 | S. cerevisiae deletion strains, locus YOR290C, strain snf2, stronger effect = lower value 0.997 | S. cerevisiae deletion strains, locus YOR316C, strain cot1, stronger effect = lower value 1.01 | S. cerevisiae deletion strains, locus YPL051W, strain arl3, stronger effect = lower value 0.982 | S. cerevisiae deletion strains, locus YPL055C, strain LGE1, stronger effect = lower value 1 | S. cerevisiae deletion strains, locus YPL078C, strain atp4, stronger effect = lower value 0.96 | S. cerevisiae deletion strains, locus YPL106C, strain sse1, stronger effect = lower value 1 | S. cerevisiae deletion strains, locus YPL240C, strain hsp82, stronger effect = lower value 1.01 | S. cerevisiae deletion strains, locus YPL241C, strain CIN2, stronger effect = lower value 1 | S. cerevisiae deletion strains, locus YPL256C, strain CLN2, stronger effect = lower value 1.07 | S. cerevisiae deletion strains, locus YPR119W, strain clb2, stronger effect = lower value 1.01 | S. cerevisiae deletion strains, locus YPR141C, strain kar3, stronger effect = lower value 1.01 | S. cerevisiae deletion strains, locus YPR163C, strain tif3, stronger effect = lower value 1.01 | S. cerevisiae deletion strains, locus YPR167C, strain met16, stronger effect = lower value 1.02 | S. cerevisiae deletion strains, strain wtn01, stronger effect = lower value 1.02 | S. cerevisiae strains, strain wild type, stronger effect = lower value 1
